Measured values as given in article PMC10812921, “Transcriptional Coactivator BOB1 (OBF1, OCA-B) Modulates the Specificity of DNA Recognition by the POU-Domain Factors OCT1 and OCT2 in a Monomeric Configuration”.

Molecular target: POU1 (OCT1 POU domain) (human, UniProt P14859 260-458)
Assay: EMSA-SELEX-seq; no BOB1; 20 mM Tris-HCl pH 7.6, 140 mM NaCl, 10% glycerol, 0.5 mM EDTA, 0.05% Triton X-100, 0.1 mg/mL BSA, 0.1 mg/mL poly(dI-dC), 5 mM DTT, room temperature, 20 min; high values mean tight binding
Conditions: protein: recombinant; dsDNA, one strand shown
Summary of the method: (§1)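 Binding preference is reported as the percentage of sequenced 8-mers that match a motif pattern. Tagged POU-domain proteins were made in E. coli BL21, purified under denaturing conditions and renatured. A 30 ng portion was combined with 300 ng of a PCR-amplified double-stranded random 35-nt library, with or without 28 ng coactivator protein, in 20 μL Tris–HCl pH 7.6 binding buffer for 20 min at RT. Complex bands were excised from native 6% PAGE, eluted and PCR-amplified over four rounds before Illumina sequencing.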

Sequence of POU1 (OCT1 POU domain) (P14859 260-458): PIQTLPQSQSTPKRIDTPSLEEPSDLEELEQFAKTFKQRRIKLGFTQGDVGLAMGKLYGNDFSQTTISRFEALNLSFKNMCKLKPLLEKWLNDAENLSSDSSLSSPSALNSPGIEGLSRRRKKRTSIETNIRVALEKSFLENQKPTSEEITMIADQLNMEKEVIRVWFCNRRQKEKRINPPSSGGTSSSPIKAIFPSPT

Sequence	binding signal
AAGCCAAC	0.0137 % of ANNNNAAN 8-mers
AGTAGAAA	0.0511 % of ANNNNAAN 8-mers
ATCCAAAG	0.0427 % of ANNNNAAN 8-mers
ACTGGAAG	0.021 % of ANNNNAAN 8-mers
AGTCAAAC	0.0763 % of ANNNNAAN 8-mers
ACGATAAC	0.0252 % of ANNNNAAN 8-mers
ATTCGAAC	0.0351 % of ANNNNAAN 8-mers
AGCGTAAA	0.0427 % of ANNNNAAN 8-mers
ATTACAAG	0.0515 % of ANNNNAAN 8-mers
ACCCTAAA	0.0137 % of ANNNNAAN 8-mers
ACCACAAT	0.0179 % of ANNNNAAN 8-mers
ATTTTAAT	0.672 % of ANNNNAAN 8-mers
ATCCCAAC	0.0137 % of ANNNNAAN 8-mers
AGCACAAT	0.0233 % of ANNNNAAN 8-mers
AGAAAAAA	0.0767 % of ANNNNAAN 8-mers
AAAGGAAT	0.0953 % of ANNNNAAN 8-mers
ATCATAAC	0.0324 % of ANNNNAAN 8-mers
ATTATAAC	0.0713 % of ANNNNAAN 8-mers
AAAGCAAG	0.04 % of ANNNNAAN 8-mers
ACAACAAG	0.0248 % of ANNNNAAN 8-mers

Sequence	binding signal
AGCAAAAC	0.0481 % of ANNNNAAN 8-mers
ATCAAAAT	0.095 % of ANNNNAAN 8-mers
AGCGTAAT	0.0591 % of ANNNNAAN 8-mers
AGTCTAAT	0.147 % of ANNNNAAN 8-mers
AGCGAAAT	0.0526 % of ANNNNAAN 8-mers
AGCGAAAC	0.0183 % of ANNNNAAN 8-mers
ACTAAAAC	0.0233 % of ANNNNAAN 8-mers
AGATCAAT	0.0465 % of ANNNNAAN 8-mers
ATTGAAAT	0.257 % of ANNNNAAN 8-mers
AGTTAAAT	0.219 % of ANNNNAAN 8-mers
AAAGGAAG	0.0561 % of ANNNNAAN 8-mers
ACACAAAA	0.0454 % of ANNNNAAN 8-mers
ACGTGAAG	0.0259 % of ANNNNAAN 8-mers
AATCCAAC	0.0259 % of ANNNNAAN 8-mers
AAGCCAAA	0.0305 % of ANNNNAAN 8-mers
ATAGCAAC	0.0183 % of ANNNNAAN 8-mers
ACTAGAAT	0.0473 % of ANNNNAAN 8-mers
AACTTAAG	0.0351 % of ANNNNAAN 8-mers
ATATAAAG	0.0725 % of ANNNNAAN 8-mers
AATAAAAT	0.214 % of ANNNNAAN 8-mers

Molecular target: T1, POU2 (OCT2 POU domain) (human, UniProt P09086 175-386)
T1 sequence: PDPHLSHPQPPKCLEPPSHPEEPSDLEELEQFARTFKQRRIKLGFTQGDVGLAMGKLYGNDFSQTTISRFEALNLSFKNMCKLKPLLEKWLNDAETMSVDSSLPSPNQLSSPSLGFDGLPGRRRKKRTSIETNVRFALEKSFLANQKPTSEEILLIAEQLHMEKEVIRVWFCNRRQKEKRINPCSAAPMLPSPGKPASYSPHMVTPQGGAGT
Assay: as above
Conditions: protein: recombinant; dsDNA, one strand shown
Summary of the method: as §1

Sequence	binding signal
AAGCCAAC	0.0161 % of ANNNNAAN 8-mers
AGTAGAAA	0.0708 % of ANNNNAAN 8-mers
ATCCAAAG	0.0397 % of ANNNNAAN 8-mers
ACTGGAAG	0.027 % of ANNNNAAN 8-mers
AGTCAAAC	0.042 % of ANNNNAAN 8-mers
ACGATAAC	0.0293 % of ANNNNAAN 8-mers
ATTCGAAC	0.046 % of ANNNNAAN 8-mers
AGCGTAAA	0.0455 % of ANNNNAAN 8-mers
ATTACAAG	0.0875 % of ANNNNAAN 8-mers
ACCCTAAA	0.0173 % of ANNNNAAN 8-mers
ACCACAAT	0.0178 % of ANNNNAAN 8-mers
ATTTTAAT	0.679 % of ANNNNAAN 8-mers
ATCCCAAC	0.0213 % of ANNNNAAN 8-mers
AGCACAAT	0.0311 % of ANNNNAAN 8-mers
AGAAAAAA	0.0857 % of ANNNNAAN 8-mers
AAAGGAAT	0.124 % of ANNNNAAN 8-mers
ATCATAAC	0.0374 % of ANNNNAAN 8-mers
ATTATAAC	0.113 % of ANNNNAAN 8-mers
AAAGCAAG	0.0368 % of ANNNNAAN 8-mers
ACAACAAG	0.0167 % of ANNNNAAN 8-mers

Sequence	binding signal
AGCAAAAC	0.0449 % of ANNNNAAN 8-mers
ATCAAAAT	0.0932 % of ANNNNAAN 8-mers
AGCGTAAT	0.0748 % of ANNNNAAN 8-mers
AGTCTAAT	0.166 % of ANNNNAAN 8-mers
AGCGAAAT	0.0627 % of ANNNNAAN 8-mers
AGCGAAAC	0.023 % of ANNNNAAN 8-mers
ACTAAAAC	0.0311 % of ANNNNAAN 8-mers
AGATCAAT	0.0432 % of ANNNNAAN 8-mers
ATTGAAAT	0.29 % of ANNNNAAN 8-mers
AGTTAAAT	0.213 % of ANNNNAAN 8-mers
AAAGGAAG	0.061 % of ANNNNAAN 8-mers
ACACAAAA	0.0374 % of ANNNNAAN 8-mers
ACGTGAAG	0.0282 % of ANNNNAAN 8-mers
AATCCAAC	0.0288 % of ANNNNAAN 8-mers
AAGCCAAA	0.0414 % of ANNNNAAN 8-mers
ATAGCAAC	0.0184 % of ANNNNAAN 8-mers
ACTAGAAT	0.061 % of ANNNNAAN 8-mers
AACTTAAG	0.042 % of ANNNNAAN 8-mers
ATATAAAG	0.088 % of ANNNNAAN 8-mers
AATAAAAT	0.214 % of ANNNNAAN 8-mers
